Bioassay records (PubChem BioAssay)
FAS TE block: inhibitors of human fatty acid synthase thioesterase domain; recombinant FAS-TE, OMFH fluorogenic substrate, fluorescence endpoint; inhibition, % at 15 µM; hit rate 0.67% among 360,000; AID 602261;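 active = compounds whose normalised, plate-corrected inhibition of enzyme fluorescence in the single-dose primary screen is 50% or more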
GRIN3A LBD mod: modulators (binders) of human NR3A ligand-binding domain; NR3A LBD differential scanning fluorimetry, Tm shift; 0% = protein alone, 100% = glycine-bound protein; Tm shift relative to glycine control, % at 25 µM; hit rate 2.5% among 340,000; AID 1259313;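 active = melting temperature shift of at least 10% of the positive control shift, at one fixed dose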
ADAM10 inh: inhibits human ADAM10; hit rate 0.62% among 370,000; inhibition, % at 7 µM; AID 720582; recombinant ADAM10, EDANS/DABCYL FRET peptide cleavage, 3 h;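 active = inhibition above a per-campaign cutoff equal to the mean of compounds falling between control-based bounds plus 3 SD, cut at about 20% in these data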
ADAM17 inh: ADAM17 inhibition, QFRET primary screen. recombinant ADAM17, EDANS/DABCYL FRET peptide cleavage. inhibition, % at 6.95 µM. hit rate 0.83% among 370,000;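 active = inhibition above the mean of compounds lying between control limits plus 3 SD, set per campaign, cut at about 8.5% in these data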
sPLA2-III inh: Blocks human group III sPLA2 activity | QFRET BODIPY PC-A2 liposome hydrolysis, fluorescence | inhibition, % at 12.2 µM | hit rate 0.56% among 370,000;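 active = inhibition above mean plus 3 SD of compounds lying within the high and low control bounds, cut at about 19% in these data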
Target sequence (Q9NZ20 whole entry, looked up): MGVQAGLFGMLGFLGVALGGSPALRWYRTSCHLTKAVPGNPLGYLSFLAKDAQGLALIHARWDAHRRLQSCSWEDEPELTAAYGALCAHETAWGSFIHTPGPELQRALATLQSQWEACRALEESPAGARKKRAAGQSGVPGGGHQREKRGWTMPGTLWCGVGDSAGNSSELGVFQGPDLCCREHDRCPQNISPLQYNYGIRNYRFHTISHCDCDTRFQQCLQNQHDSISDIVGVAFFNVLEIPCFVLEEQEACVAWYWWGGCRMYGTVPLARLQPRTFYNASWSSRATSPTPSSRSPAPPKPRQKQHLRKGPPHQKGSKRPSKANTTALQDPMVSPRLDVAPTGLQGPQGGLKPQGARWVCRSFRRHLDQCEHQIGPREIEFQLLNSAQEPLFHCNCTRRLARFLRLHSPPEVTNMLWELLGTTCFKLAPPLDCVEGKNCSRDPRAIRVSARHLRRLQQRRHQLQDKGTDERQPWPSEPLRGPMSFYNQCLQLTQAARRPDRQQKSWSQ
FAS-TE inh conf: confirmation of human fatty acid synthase thioesterase inhibitors; shares compounds with FAS TE block; inhibition, % at 15 µM; recombinant FAS-TE, OMFH fluorogenic substrate, fluorescence; hit rate 45% among 2,300;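 active = compounds inhibiting the enzyme by at least 50% at 15 µM in any one of the replicates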
Hits are given with their value; n = inactive; x = no result shown. This is a sample that favours compounds with a hit; in the whole collection about 4.3% have one here.

SMILES	FAS TE block	GRIN3A LBD mod	ADAM10 inh	ADAM17 inh	sPLA2-III inh	FAS-TE inh conf
CN(C)S(=O)(=O)c1cccc(C(=O)N/N=C\c2ccc(-c3ccccn3)cc2)c1	x	x	n	n	n	x
CC(C)(C)c1ccc(C(=O)Nc2cc(Cl)c(F)cc2C(=O)O)cc1	x	x	n	n	n	x
O=C(O)c1ccc(-c2nc(-c3ccccc3Cl)cs2)cc1	n	n	n	n	n	x
CCN(CC)S(=O)(=O)c1ccc(C(=O)NNc2nc(-c3ccccc3)c3cc(Br)ccc3n2)cc1	67.6	n	n	n	n	n
CC(C)NC(=O)N(C)C[C@@H]1OCc2cn(nn2)CCCC(=O)N([C@@H](C)CO)C[C@H]1C	x	x	n	n	n	x
CCCCn1c(CN2CCN(c3cccc(Cl)c3)CC2)nc2c1c(=O)n(C)c(=O)n2C	71	n	n	n	n	54
O=C(COC(=O)c1cc([N+](=O)[O-])ccc1N1CCOCC1)NCc1ccc(Cl)cc1Cl	93	n	n	n	n	93
CC(C)(C)N(Cc1ccccc1)C(=O)COC(=O)c1ccc([N+](=O)[O-])o1	50.4	n	n	n	n	51.9
O=C1CCCN1CCCNc1nc2c(S(=O)(=O)c3ccc(Br)cc3)nnn2c2ccccc12	57	n	n	n	n	n
CCCCNC(=O)C[C@@H]1C[C@@]2(C(=O)OC)CCCCC=C2N(Cc2cccc3ccccc23)C1=O	n	x	n	n	n	x
CCN1C(=O)[C@H]2[C@@H](c3ccc(-c4ccc5c(c4)OCO5)c(OC)c3)N[C@@](Cc3ccccc3)(C(=O)OC)[C@H]2C1=O	91	n	n	n	n	n
CN1C(=O)c2cc(NC(=O)c3ccc(F)cc3)ccc2OC[C@H]2O[C@H](CC(=O)NC3CCC3)CC[C@H]21	x	x	n	n	n	x
O=C1c2ccccc2NC2CCCCCN12 (configuration not stated)	n	n	n	n	n	x
O=C(NCc1ccccc1)C(=O)NCC1OCCN1C(=O)c1cccs1 (configuration not stated)	n	n	n	n	n	x
O=C(COC(=O)c1cc([N+](=O)[O-])ccc1N1CCOCC1)NCc1ccccc1	83	x	n	n	n	90
CC(C)(C)c1ccc(Cn2cnc(-c3ccc([N+](=O)[O-])cc3)c2)cc1	51.4	n	n	n	n	n
COc1ccccc1CNC(=O)COC(=O)/C=C/c1ccc(OC(F)F)c(OC)c1	n	n	n	n	n	x
O=C(C[C@H]1C[C@H](C(=O)N2CCOCC2)[C@@]2(CCC3CCCC3)c3[nH]c4ccc(Cl)cc4c3CCN2C1=O)NCC12CC3CC(CC(C3)C1)C2	82	n	n	n	n	n
COc1ccc([C@@H]2[C@@H]3C(=O)N(C(C)(C)C)C(=O)[C@@H]3[C@]3(Cc4ccc(Cl)cc4)C(=O)N(c4cccc(C)c4)C(=O)N23)cc1	82.8	n	n	n	n	n
O=C(COc1ccccc1Br)NCCC1=CCCCC1	n	n	n	n	n	x
Cc1cccc(C2CC(c3ccccc3)=NN2c2ccc(S(N)(=O)=O)cc2)c1 (configuration not stated)	n	x	n	n	n	x
Cc1ccc(S(=O)(=O)c2cn(Cc3ccc(F)cc3)c3cc4c(cc3c2=O)OCO4)cc1	58.4	n	n	n	n	n
C[C@H]1COc2cccc(NCCO)c2S(=O)(=O)N1	x	x	n	n	n	x
CCCc1c(C(=O)N/N=C/c2c[nH]c3ccccc23)nnn1-c1nonc1N	n	x	n	n	n	x
CCCCn1c(CN2CCN(c3ccccc3)CC2)nc2c1c(=O)n(C)c(=O)n2C	50	n	x	x	x	50
SMILES	FAS TE block	GRIN3A LBD mod	ADAM10 inh	ADAM17 inh	sPLA2-III inh	FAS-TE inh conf
O=C(NCc1ccc2c(c1)OCO2)c1ccc2c(c1)N(Cc1c(F)cccc1Cl)C(=O)CS2	54.3	n	n	n	n	32.8
CC(C)c1ccc(S(=O)(=O)c2nnn3c2nc(NCC2CCCO2)c2ccccc23)cc1 (configuration not stated)	74	n	x	x	x	80
CCCOc1ccc(N2C(=O)CC(N(CCc3ccc(OC)c(OC)c3)C(=S)Nc3ccccc3)C2=O)cc1 (configuration not stated)	n	n	x	x	x	x
COC(=O)[C@]1(Cc2ccccc2)N[C@H](c2ccc(-c3cccc(Cl)c3)c(OC)c2)[C@@H]2C(=O)N(C)C(=O)[C@@H]21	93	n	n	n	n	n
CCOC(=O)c1c(CN2CCN(C)CC2)n(-c2ccccc2)c2cc(Br)c(O)cc12	n	n	n	n	n	x
Nc1[nH]c(C(=O)c2ccccc2)c(-c2cccc3ccccc23)c1C(=O)NCc1ccc(F)c(F)c1	x	x	n	n	n	x
COc1ccc(S(=O)(=O)N(C)C[C@H]2Oc3c(NC(=O)Nc4ccc(C(F)(F)F)cc4)cccc3C(=O)N([C@H](C)CO)C[C@@H]2C)cc1	61.4	11.4	x	x	x	n
CCCCCC(=O)NC1CCCCN(Cc2ccc(C)cc2)C1=O (configuration not stated)	x	x	n	n	n	x
CCN1C(=O)[C@@H]2[C@@H](c3ccc(-c4ccc(OC)cc4)cc3)N3CCCC[C@@]3(C(=O)OC)[C@@H]2C1=O	n	n	n	n	n	x
CCCCCCNC(=O)C1CSCCS(=O)(=O)N1Cc1ccc(F)cc1 (configuration not stated)	x	x	n	n	n	x
O=S(=O)(c1ccc(Br)s1)N1CCC(c2nc3ccccc3o2)CC1	x	x	n	n	n	x
O=C(C=Cc1ccccc1)Nc1ccccc1	n	n	n	n	n	x
FCCCOc1ccc(-c2ccnc(-c3ccccc3)n2)cc1	54	n	n	n	n	n
CC(C)C[C@@]12C(=O)N(c3ccc(Br)cc3)C(=O)N1[C@H](c1ccc(Br)cc1)[C@@H]1C(=O)N(C(C)(C)C)C(=O)[C@@H]12	75.3	n	n	n	n	38.9
CCCCCCn1c(=O)c(F)cn(Cc2ccc(OC)c([N+](=O)[O-])c2)c1=O	58	n	n	n	n	57
Cc1ccc(C2(CCNCc3ccc(N(C)C)cc3)CCOC(C(C)C)C2)cc1 (configuration not stated)	n	n	n	n	n	x
O=C(OCc1ccc(Br)cc1)c1cc([N+](=O)[O-])ccc1N1CCOCC1	72.8	x	n	n	n	n
Cc1[nH]nc2c1C(c1cccc(C(F)(F)F)c1)N(Cc1ccccc1)C2=O (configuration not stated)	x	x	n	n	n	x
C#CCNC(=O)C[C@H]1C[C@@]2(C(=O)OC)C(=C[C@H](COCc3ccccc3)O[C@@H]2C)N(Cc2ccc(Cl)cc2Cl)C1=O	x	x	n	n	n	x
